Source: PubChem BioAssay (Tox21)
Where “and” joins values, the source holds several entries; their conditions need not be identical. Identical values can stand only once. The source holds several records for some structures; these can differ, active in one and inactive in another. Calls of active or inactive are those of the source. Where a call stands in place of a potency, no number is given. Unless noted, calls come from the whole dose curve; as a rule, active = well fitted curve in the direction sought with a large enough effect in the repeat runs; inconclusive = weak or mixed curves; inactive = no such curve, though single readings can be large; an effect the other way counts as inactive or inconclusive.

What was measured:
[1] = qHTS assay to identify small molecule antagonists of the glucocorticoid receptor (GR) signaling pathway - cell viability counter screen (AID 720693); settings: GR-bla HeLa viability, CellTiter-Glo luminescence, 18 h, with 5 nM dexamethasone present; series mostly up to 58.5 µM; note: nearly all actives have a fitted effect of over 55% in size; note: potency is the fitted concentration of half-maximal effect
[2] = qHTS assay for identifying genotoxic compounds that show differential cytotoxicity against isogenic chicken DT40 cell lines with known DNA damage response pathways - wild type cell line (AID 743012); settings: DT40 wild type chicken cells viability, CellTiter-Glo, 40 h; series mostly up to 68.4 µM; note: nearly all actives have a fitted effect of over 60% in size; note: potency is the fitted concentration of half-maximal effect
Method in brief: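 Cells (DT40 wild type, 300/well) are treated with DMSO-dissolved compounds after a ~0.5 h pre-incubation and kept 40 h at 37 C/5% CO2. Viability is then measured by CellTiter-Glo luminescence following 30 min at room temperature.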

[3] = qHTS assay for identifying genotoxic compounds that show differential cytotoxicity against isogenic chicken DT40 cell lines with known DNA damage response pathways - Rev3 mutant cell line (AID 743014); settings: chicken DT40 Rev3-/- viability, CellTiter-Glo, 40 h; series mostly up to 68.4 µM; note: nearly all actives have a fitted effect of over 55% in size; note: potency is the fitted concentration of half-maximal effect
[4] = qHTS assay for identifying genotoxic compounds that show differential cytotoxicity against isogenic chicken DT40 cell lines with known DNA damage response pathways - Rad54/Ku70 mutant cell line (AID 743015); settings: DT40 Rad54/Ku70 mutant viability, CellTiter-Glo, 40 h; series mostly up to 66.8 µM; note: nearly all actives have a fitted effect of over 60% in size; note: potency is the fitted concentration of half-maximal effect
[5] = qHTS assay to identify small molecule antagonists of the thyroid receptor (TR) signaling pathway - cell viability counter screen (AID 743064); settings: GH3.TRE-Luc viability, CellTiter-Fluor, 24 h; series mostly up to 70.3 µM; note: nearly all actives have a fitted effect of over 50% in size; note: potency is the fitted concentration of half-maximal effect
Method in brief: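 Viability of T3-stimulated (1 nM final) GH3.TRE-Luc cells is measured by CellTiter-Fluor fluorescence after 23.5 h compound exposure at 37 °C plus 30 min reagent incubation.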

[6] = qHTS assay to identify small molecule antagonists of the thyroid receptor (TR) signaling pathway (AID 743065); settings: GH3.TRE-Luc, T3-stimulated luciferase inhibition, 23.5 h; series mostly up to 70.3 µM; note: nearly all actives have a fitted effect of over 55% in size; note: potency is the fitted concentration of half-maximal effect
Method in brief: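 GH3.TRE-Luc rat pituitary cells carrying two TR response elements driving luciferase were plated for 4 h, given compound plus 1 nM T3 (final), and incubated 23.5 h at 37 C. ONE-Glo luminescence measured reporter inhibition; CellTiter-Fluor fluorescence tracked cytotoxicity.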

[7] = tested on: thyroid hormone receptor (rat, GH3 cells); test: qHTS assay to identify small molecule agonists of the thyroid receptor (TR) signaling pathway (AID 743066; calls by dose curve); settings: GH3.TRE-Luc cells, TR agonist luciferase, 24 h; series mostly up to 83.9 µM
[8] = qHTS assay to identify small molecule antagonists of the estrogen receptor alpha (ER-alpha) signaling pathway - cell viability counter screen (AID 743074; calls by dose curve; note: nearly all actives have a fitted effect of over 45% in size; note: potency is the fitted concentration of half-maximal effect); settings: ERalpha-bla HEK293 viability, CellTiter-Glo luminescence, 18 h; series mostly up to 69.4 µM
[9] = molecular target: Estrogen receptor (Homo sapiens) (UniProt P03372); test: qHTS assay to identify small molecule agonists of the estrogen receptor alpha (ER-alpha) signaling pathway (AID 743075; calls by dose curve; note: potency is the fitted concentration of half-maximal effect); settings: HEK293 ER-alpha-UAS-bla, beta-lactamase FRET ratio, 18 h; series mostly up to 70.1 µM
[10] = qHTS assay to identify small molecule antagonists of the estrogen receptor alpha (ER-alpha) signaling pathway using the BG1 cell line (AID 743080; calls by dose curve;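 note: BG1 cells stimulated with 17beta-estradiol alongside compound; nearly all actives have a fitted effect of over 25% in size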; note: potency is the fitted concentration of half-maximal effect); settings: BG1Luc4E2 ERE-luciferase antagonist mode, luminescence; series mostly up to 70.3 µM
Method in brief: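 Endogenous full-length ER-alpha in BG1-Luc-4E2 cells drives a stably integrated 4×ERE luciferase gene; compounds were tested against 17beta-estradiol over 21.5 h, with luminescence and multiplexed viability fluorescence recorded.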

[11] = molecular target: Aromatase (Homo sapiens) (UniProt P11511); test: qHTS assay to identify aromatase inhibitors (AID 743083); settings: MCF-7 aro ERE, testosterone-driven ERE luciferase, 24 h; series mostly up to 70.3 µM; note: nearly all actives have a fitted effect of over 55% in size; note: potency is the fitted concentration of half-maximal effect
[12] = qHTS assay to identify small molecule antagonists of the androgen receptor (AR) signaling pathway - cell viability counter screen (AID 743033; note: nearly all actives have a fitted effect of over 45% in size; note: potency is the fitted concentration of half-maximal effect); settings: AR-bla HEK293 viability, CellTiter-Glo luminescence, 16 h; series mostly up to 58.5 µM
[13] = qHTS assay to identify small molecule antagonists of the androgen receptor (AR) signaling pathway using the MDA cell line - cell viability counter screen (AID 743041; note: nearly all actives have a fitted effect of over 45% in size; note: potency is the fitted concentration of half-maximal effect); settings: MDA-kb2 viability, CellTiter-Fluor, 16 h, cells co-treated with R1881 androgen agonist; series mostly up to 70.3 µM
Method in brief: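 MDA-kb2 AR-luc human breast carcinoma cells (MMTV-luciferase, AR/GR responsive) were treated with compounds plus R1881 agonist for 16 h at 37 °C. Viability was read as CellTiter-Fluor fluorescence in the same wells as the reporter assay.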

[14] = qHTS assay to identify small molecule antagonists of the estrogen receptor alpha (ER-alpha) signaling pathway using the BG1 cell line - cell viability counter screen (AID 743081); settings: BG1Luc4E2 viability, CellTiter-Fluor, 22 h; series mostly up to 70.3 µM;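 note: compound given together with 17beta-estradiol as the ER stimulus; nearly all actives have a fitted effect of over 45% in size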; note: potency is the fitted concentration of half-maximal effect
[15] = molecular target: Estrogen receptor (Homo sapiens) (UniProt P03372); test: qHTS assay to identify small molecule antagonists of the estrogen receptor alpha (ER-alpha) signaling pathway (AID 743069; active = well fitted curve in the direction sought with a large enough effect in the signal ratio in the repeat runs, not every such curve was filed as active; inconclusive = weak or mixed curves, or effect the other way; inactive = no such curve, though single readings can be large or run the other way; the % refers to the signal ratio; note: potency is the fitted concentration of half-maximal effect); settings: HEK293 ER-alpha-UAS-bla, beta-lactamase ratio, antagonist mode; series mostly up to 69.4 µM
Method in brief: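 HEK293 cells stably carrying an ER-alpha-UAS-bla beta-lactamase reporter were pre-cultured overnight in 2% charcoal-stripped FBS medium. Test compounds in DMSO were added together with 17beta-estradiol for 18 hr at 37C. Read-out was fluorescence after 2 hr with LiveBLAzer B/G FRET substrate at room temperature.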

[16] = molecular target: Estrogen receptor (Homo sapiens) (UniProt P03372); test: qHTS assay to identify small molecule agonists of the estrogen receptor alpha (ER-alpha) signaling pathway using the BG1 cell line (AID 743079); settings: BG1Luc4E2 cells, ERE-luciferase agonist, 22 h; activation: at 70.3 µM (top of the series) unless noted; note: nearly all actives have a fitted effect of over 20% in size; note: potency is the fitted concentration of half-maximal effect
[17] = molecular target: Androgen receptor (Homo sapiens) (UniProt P10275); test: qHTS assay to identify small molecule antagonists of the androgen receptor (AR) signaling pathway (AID 743035; active = well fitted inhibition curve with a large enough effect in the signal ratio in the repeat runs, not every such curve was filed as active; inconclusive = weak or mixed curves, or effect the other way; inactive = no such curve, though single readings can be large or run the other way; the % refers to the signal ratio; note: potency is the fitted concentration of half-maximal effect); settings: HEK293 AR-UAS-bla, R1881-stimulated, beta-lactamase FRET, 16 h; series mostly up to 58.5 µM
Method in brief: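 Antagonism is scored as loss of R1881-driven beta-lactamase reporter expression in HEK293 cells carrying the reporter under a UAS element, after 16 h co-treatment at 37C and a 2 h room-temperature FRET substrate read.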

[18] = molecular target: Androgen receptor (Homo sapiens) (UniProt P10275); test: qHTS assay to identify small molecule agonists of the androgen receptor (AR) signaling pathway (AID 743036; active = well fitted activation curve with a large enough effect in the signal ratio in the repeat runs, with a control signal flat, not every such curve was filed as active; inconclusive = weak or mixed curves, or effect the other way; inactive = no such curve, though single readings can be large or run the other way; the % refers to the signal ratio); settings: HEK293 AR-UAS-bla GripTite, beta-lactamase FRET ratio, 16 h; series mostly up to 62.4 µM
Method in brief: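 Screening used 2,000 AR-bla HEK293 cells per well, treated 16 h at 37C with test compounds in DMSO alongside positive and DMSO-only controls; beta-lactamase activity was then read by LiveBLAzer B/G FRET fluorescence after 2 h at room temperature.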

[19] = molecular target: Androgen receptor (Homo sapiens) (UniProt P10275); test: qHTS assay to identify small molecule agonists of the androgen receptor (AR) signaling pathway using the MDA cell line (AID 743040; note: nearly all actives have a fitted effect of over 20% in size); settings: MDA-kb2 AR-luc cells, MMTV luciferase, 16 h; at 70.3 µM (top of the series); stronger effect = higher value
Method in brief: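 MDA-kb2 breast carcinoma cells stably carrying an MMTV-driven luciferase reporter (AR- and GR-responsive) were seeded and held 5 h at 37C, 0% CO2, then exposed to compounds in DMSO for 16 h. Luminescence was read 30 min after ONE-Glo addition.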

[20] = molecular target: Androgen receptor (Homo sapiens) (UniProt P10275); test: qHTS assay to identify small molecule antagonists of the androgen receptor (AR) signaling pathway using the MDA cell line (AID 743042); settings: MDA-kb2 AR-luc, MMTV luciferase, R1881 antagonist, 16 h; series mostly up to 70.3 µM
Method in brief: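 MDA-kb2 cells (human breast carcinoma, stably carrying an MMTV-luciferase reporter responsive to AR and GR) were plated at 3,000 cells/well and preincubated 5 hr at 37C, then given compound plus R1881 agonist for 16 h. ONE-Glo luminescence was read.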

Aromatase (Homo sapiens), sequence (P11511 whole entry, looked up): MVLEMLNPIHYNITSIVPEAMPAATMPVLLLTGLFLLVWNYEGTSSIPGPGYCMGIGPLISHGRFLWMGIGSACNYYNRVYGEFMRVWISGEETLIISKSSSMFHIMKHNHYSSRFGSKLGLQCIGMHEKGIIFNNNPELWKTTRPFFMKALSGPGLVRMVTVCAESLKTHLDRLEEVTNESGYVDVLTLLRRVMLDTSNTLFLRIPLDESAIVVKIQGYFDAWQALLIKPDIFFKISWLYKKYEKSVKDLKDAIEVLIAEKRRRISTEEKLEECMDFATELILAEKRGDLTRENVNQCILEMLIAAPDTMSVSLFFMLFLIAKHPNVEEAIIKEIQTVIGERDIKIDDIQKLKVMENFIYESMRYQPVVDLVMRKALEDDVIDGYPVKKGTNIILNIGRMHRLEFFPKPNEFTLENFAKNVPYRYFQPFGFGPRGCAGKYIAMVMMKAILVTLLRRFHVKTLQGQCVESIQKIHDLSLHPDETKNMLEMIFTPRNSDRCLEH
Androgen receptor (Homo sapiens), sequence (P10275 whole entry, looked up): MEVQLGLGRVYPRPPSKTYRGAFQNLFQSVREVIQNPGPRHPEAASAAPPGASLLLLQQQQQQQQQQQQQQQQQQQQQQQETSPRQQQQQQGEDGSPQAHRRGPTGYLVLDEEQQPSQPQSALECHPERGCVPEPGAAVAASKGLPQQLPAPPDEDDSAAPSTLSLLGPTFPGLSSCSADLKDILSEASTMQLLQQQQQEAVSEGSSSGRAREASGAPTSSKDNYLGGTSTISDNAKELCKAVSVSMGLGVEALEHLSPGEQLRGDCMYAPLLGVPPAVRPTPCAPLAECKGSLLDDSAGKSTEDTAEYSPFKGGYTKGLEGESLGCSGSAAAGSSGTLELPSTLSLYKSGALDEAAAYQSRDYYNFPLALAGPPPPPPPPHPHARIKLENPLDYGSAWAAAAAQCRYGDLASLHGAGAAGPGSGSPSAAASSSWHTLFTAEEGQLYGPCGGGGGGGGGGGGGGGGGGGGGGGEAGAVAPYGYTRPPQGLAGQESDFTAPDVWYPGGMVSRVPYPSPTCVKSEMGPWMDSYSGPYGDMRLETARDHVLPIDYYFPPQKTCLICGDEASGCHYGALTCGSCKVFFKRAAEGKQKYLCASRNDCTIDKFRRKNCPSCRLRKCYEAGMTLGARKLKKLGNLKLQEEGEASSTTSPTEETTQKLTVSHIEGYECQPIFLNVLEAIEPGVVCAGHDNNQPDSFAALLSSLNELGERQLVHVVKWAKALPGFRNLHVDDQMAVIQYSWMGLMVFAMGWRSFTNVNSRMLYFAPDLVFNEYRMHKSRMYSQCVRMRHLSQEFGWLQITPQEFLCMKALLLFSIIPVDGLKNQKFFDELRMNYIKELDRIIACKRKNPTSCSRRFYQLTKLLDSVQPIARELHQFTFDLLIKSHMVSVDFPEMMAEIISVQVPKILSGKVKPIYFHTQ
Estrogen receptor (Homo sapiens), sequence (P03372 whole entry, looked up): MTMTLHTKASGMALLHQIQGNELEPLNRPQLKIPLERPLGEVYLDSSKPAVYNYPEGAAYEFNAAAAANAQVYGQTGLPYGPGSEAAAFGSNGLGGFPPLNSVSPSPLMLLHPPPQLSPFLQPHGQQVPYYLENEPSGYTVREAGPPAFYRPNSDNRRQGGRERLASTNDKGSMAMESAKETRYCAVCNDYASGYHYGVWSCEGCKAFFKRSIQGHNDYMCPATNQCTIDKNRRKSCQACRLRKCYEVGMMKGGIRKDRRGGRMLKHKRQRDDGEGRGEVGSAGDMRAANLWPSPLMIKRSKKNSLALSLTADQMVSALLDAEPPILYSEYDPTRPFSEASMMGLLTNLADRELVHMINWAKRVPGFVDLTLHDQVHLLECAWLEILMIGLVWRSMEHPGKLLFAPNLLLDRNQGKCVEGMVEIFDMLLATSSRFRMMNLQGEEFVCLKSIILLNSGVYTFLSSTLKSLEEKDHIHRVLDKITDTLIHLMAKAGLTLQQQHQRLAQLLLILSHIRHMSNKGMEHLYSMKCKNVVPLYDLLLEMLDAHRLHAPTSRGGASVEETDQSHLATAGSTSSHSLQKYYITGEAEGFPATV

SMILES	Potency [1]	Potency [2]	Potency [3]	Potency [4]	Potency [5]	Potency [6]	Potency [7]	Potency [8]	Potency [9]	Potency [10]	Potency [11]	Potency [12]	Potency [13]	Potency [14]	Potency [15]	Potency [16]	Potency [17]	Potency [18]	activity change [19]	Potency [20]
CC(C)(O)C(=O)Nc1ccc([N+](=O)[O-])c(C(F)(F)F)c1	inactive	55.6 µM (active) and 5.62 µM (active)	49.5 µM (active) and 6.31 µM (active)	19.7 µM (active) and 5.01 µM (active)	inactive	62.4 µM (active)	inactive	inactive	inactive	55.6 µM (active)	inactive	–	–	–	–	–	–	–	–	–
N#CCCCCC#N	inactive	inactive	inactive	inactive	–	inactive	inactive	inactive	–	–	inactive	inactive	inactive	inactive	–	–	–	–	–	–
CCN(CC)C(=O)C(C)Oc1cccc2ccccc12 (stereo not given)	inactive	10.9 µM (active)	54.9 µM (active) and 17.2 µM (active)	17.2 µM (active)	inactive	–	inactive	inactive	inactive	–	34.4 µM (active)	–	inactive	inactive	inactive	inactive	–	–	–	–
CC(C)(c1ccccc1)c1ccc(O)cc1	inactive	21.7 µM (active)	60.6 µM (active) and 17.2 µM (active)	13.7 µM (active)	48.2 µM (active) and 61.1 µM (active)	–	inactive	inactive	4.33 µM [inconclusive] (active) and 3.89 µM [inconclusive] (active)	–	30.4 µM (active) and 30.6 µM (active)	38.6 µM (active) and 49 µM (active)	inactive	inactive	24.3 µM [inhibitor] (active)	1.08 µM (active) and 686 nM (active)	–	–	–	–
Cc1cc(Cl)ccc1N=CN(C)C	inactive	inactive	inactive	inactive	inactive	–	–	inactive	–	–	inactive	inactive	inactive	inactive	–	–	–	–	–	–
Cn1c(-c2ccccc2)cc(-c2ccccc2)[n+]1C	inactive	12.2 µM (active) and 1.37 µM (active)	2.73 µM (active) and 864 nM (active)	4.32 µM (active) and 2.43 µM (active)	inactive	inactive	inactive	–	inactive	30.6 µM (active)	54.4 µM (active) and 54.5 µM (active)	–	–	inactive	inactive	–	–	–	–	–
C[N+](C)(C)C	inactive	inactive	inactive	inactive	inactive	–	inactive	inactive	inactive	inactive	inactive	inactive	inactive	inactive	inactive	inactive and 49.1 µM (active)	–	–	–	–
CCCCCCCCCC(CC)c1ccc(S(=O)(=O)O)cc1 (stereo not given)	–	inactive and 18.8 µM (active)	–	inactive and 30.6 µM (active) and 47.2 µM (active)	–	–	inactive	inactive and 43.6 µM (active)	–	–	–	inactive	inactive	inactive	–	–	–	–	–	–
CNC(=S)S	inactive	inactive	inactive	inactive	inactive	–	–	inactive	inactive	inactive	inactive	inactive	inactive	inactive	inactive	inactive	–	–	–	–
COP(=S)(OC)Oc1ccc(Sc2ccc(OP(=S)(OC)OC)cc2)cc1	inactive	29.8 µM (active) and 68.6 µM (active)	–	–	inactive	inactive	inactive	inactive	inactive	29.8 µM (active)	inactive	–	inactive	inactive	21.9 µM [inconclusive] (active)	–	54.9 µM (active)	inactive	-9.3% (inactive) and -9.83% (inactive)	61.1 µM (active)
Cc1cccc(N=Nc2ccc(N(C)C)cc2)c1	inactive	–	inactive and 27.3 µM (active)	inactive and 27.3 µM (active)	inactive	inactive	inactive	inactive	inactive	–	inactive	inactive	inactive	31.2 µM (active) and 27.3 µM (active)	inactive	139 nM (active) and 864 nM (active)	–	–	–	–
CCCCSP(=O)(SCCCC)SCCCC	inactive	61.1 µM (active)	inactive	inactive	–	inactive	inactive	inactive	–	–	inactive	inactive	inactive	inactive	–	–	–	–	–	–
[CH3][Sn]([Cl])([Cl])[Cl]	inactive	inactive	inactive	inactive	inactive	–	–	inactive	–	–	inactive	inactive	inactive	inactive	–	–	–	–	–	–
CCC[CH2][Sn]([Cl])([CH2]CCC)[CH2]CCC	1.1 µM (active)	546 nM (active) and 486 nM (active)	434 nM (active) and 344 nM (active)	487 nM (active) and 386 nM (active)	307 nM (active) and 386 nM (active)	194 nM (active) and 273 nM (active)	–	693 nM (active) and 1.55 µM (active)	–	274 nM (active) and 486 nM (active)	2.74 µM (active) and 2.17 µM (active)	618 nM (active) and 1.1 µM (active)	1.22 µM (active) and 2.17 µM (active)	2.74 µM (active) and 1.72 µM (active)	–	–	–	–	–	–
CC(C)(O)C#N	inactive	inactive	inactive	inactive	inactive	–	–	inactive	–	–	inactive	inactive	inactive	inactive	–	–	–	–	–	–
